Laboratory results: ChEMBL document CHEMBL3988442, “University of Dundee, Small-Polar-MMV Screening Library” (2021)
For some of these results: Entries with a potency or affinity are not part of this list.

Key:
Design in all cases: scale not given: direction of the effect not stated beside the values
[1] = target: Protein translocase subunit SecA (Escherichia coli (strain K12)) (UniProt P10408); assay: Assay to Identify E. coli SecA ATPase Inhibitors; assay type: functional; settings: 30 µM
[2] = target: T1, Ubiquitin-activating enzyme e1, putative (Leishmania donovani (strain BPK282A1)) (UniProt E9BSI1); assay: Leishmania donovani Ubiquitin Activating Enzyme (LdE1); assay type: functional; settings: 30 µM
T1 sequence (whole entry): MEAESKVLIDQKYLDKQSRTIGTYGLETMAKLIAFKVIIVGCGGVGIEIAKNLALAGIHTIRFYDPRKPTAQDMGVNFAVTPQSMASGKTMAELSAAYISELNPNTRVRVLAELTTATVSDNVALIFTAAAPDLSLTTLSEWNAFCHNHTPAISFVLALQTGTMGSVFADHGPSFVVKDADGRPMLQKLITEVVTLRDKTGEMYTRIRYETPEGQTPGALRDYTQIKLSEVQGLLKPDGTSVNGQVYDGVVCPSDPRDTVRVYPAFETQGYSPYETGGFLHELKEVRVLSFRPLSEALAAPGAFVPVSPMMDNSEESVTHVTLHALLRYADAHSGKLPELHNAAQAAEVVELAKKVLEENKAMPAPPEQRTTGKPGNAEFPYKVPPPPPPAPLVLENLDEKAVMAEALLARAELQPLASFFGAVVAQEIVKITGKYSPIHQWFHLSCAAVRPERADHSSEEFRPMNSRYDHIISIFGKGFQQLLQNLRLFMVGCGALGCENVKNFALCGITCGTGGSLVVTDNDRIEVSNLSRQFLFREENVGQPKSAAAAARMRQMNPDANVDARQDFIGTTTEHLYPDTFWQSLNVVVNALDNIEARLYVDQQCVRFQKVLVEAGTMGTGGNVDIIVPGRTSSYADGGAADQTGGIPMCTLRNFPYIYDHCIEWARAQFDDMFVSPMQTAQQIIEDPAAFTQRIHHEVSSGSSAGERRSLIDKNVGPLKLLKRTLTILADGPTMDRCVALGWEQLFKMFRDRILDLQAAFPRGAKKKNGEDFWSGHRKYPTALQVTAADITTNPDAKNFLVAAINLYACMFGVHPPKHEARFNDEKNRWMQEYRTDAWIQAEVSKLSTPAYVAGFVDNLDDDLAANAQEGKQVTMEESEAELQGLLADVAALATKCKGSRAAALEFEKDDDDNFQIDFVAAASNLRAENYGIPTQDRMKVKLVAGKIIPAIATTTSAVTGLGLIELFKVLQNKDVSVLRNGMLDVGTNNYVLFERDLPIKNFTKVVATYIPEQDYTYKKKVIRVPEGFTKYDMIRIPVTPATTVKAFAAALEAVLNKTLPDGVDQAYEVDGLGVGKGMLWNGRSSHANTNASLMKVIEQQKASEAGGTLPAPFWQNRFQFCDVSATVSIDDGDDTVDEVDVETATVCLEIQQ

[3] = target: AMP-activated protein kinase, AMPK (Homo sapiens) (UniProt P54646+O43741+P54619+Q9UGJ0+Q9Y478+Q13131+Q9UGI9); assay: AMP-dependent Kinase enzyme assay. An in vitro enzyme assay that detects ADP turnover that is directly proportional to AMPK activity. This uses naive AMPK that is activated during the assay with MK-8722; assay type: functional; settings: 30 µM
[4] = target: Sialic acid-binding Ig-like lectin 9 (Homo sapiens) (UniProt Q9Y336); assay: Hs-Siglec9 ALPHAscreen SOP 20170721; settings: 10 µM
Trypanosoma cruzi = assay: Trypanosoma cruzi phosphomannomutase and mannose-1-phosphate guanylyltransferase assay; assay type: functional; settings: 10 µM
[5] = target: T2, Arginase-2, mitochondrial (Homo sapiens) (UniProt P78540); assay: in vitro enzyme assay to detect the production of urea directly proportional to the activity of Arginase II; assay type: functional; settings: 33.3 µM; further: in the data most compounds retested in dose-response had high values
T2 sequence (whole entry): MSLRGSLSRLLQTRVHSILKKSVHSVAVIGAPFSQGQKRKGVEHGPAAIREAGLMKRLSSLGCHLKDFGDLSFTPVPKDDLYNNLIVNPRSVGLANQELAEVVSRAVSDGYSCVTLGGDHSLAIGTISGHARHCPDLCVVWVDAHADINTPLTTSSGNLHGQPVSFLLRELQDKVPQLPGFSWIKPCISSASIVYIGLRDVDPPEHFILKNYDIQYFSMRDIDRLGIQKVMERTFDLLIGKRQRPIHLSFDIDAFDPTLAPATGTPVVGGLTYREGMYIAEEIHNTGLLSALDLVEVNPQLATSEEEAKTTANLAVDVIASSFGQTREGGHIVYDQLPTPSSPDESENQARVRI

[6] = target: T3, Proteasome subunit beta (Trypanosoma cruzi) (UniProt O96673); assay: Trypanosoma cruzi proteasome chymotrypsin-like activity (TcProtChymo) assay.; further: in the data most compounds retested in dose-response had high values; assay type: functional; settings: 9.37 µM
T3 sequence (whole entry): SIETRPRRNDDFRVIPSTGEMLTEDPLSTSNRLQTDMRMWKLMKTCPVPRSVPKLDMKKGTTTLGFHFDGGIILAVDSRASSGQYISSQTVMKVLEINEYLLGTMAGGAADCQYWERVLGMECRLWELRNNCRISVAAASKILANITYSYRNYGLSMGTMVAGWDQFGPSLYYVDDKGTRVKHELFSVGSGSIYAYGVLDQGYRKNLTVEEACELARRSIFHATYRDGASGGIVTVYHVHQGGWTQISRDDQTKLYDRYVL

Homo sapiens = organism: Homo sapiens; assay: To identify inhibition of the IFN signalling (Jak-Stat) pathway via expression of an eGFP reporter gene under the control of an IFN-stimulated response element (ISRE) containing MxA promoter.; assay type: functional; settings: 30 µM
[7] = target: T4, Tyrosyl-tRNA synthetase, putative (Trypanosoma cruzi (strain CL Brener)) (UniProt Q4DSP6); assay: Trypanosoma cruzi tyrosyl tRNA synthetase (TcYRS) _High Tyrosine SOP; assay type: functional; settings: 30 µM; further: in the data most compounds retested in dose-response had high values
T4 sequence (whole entry): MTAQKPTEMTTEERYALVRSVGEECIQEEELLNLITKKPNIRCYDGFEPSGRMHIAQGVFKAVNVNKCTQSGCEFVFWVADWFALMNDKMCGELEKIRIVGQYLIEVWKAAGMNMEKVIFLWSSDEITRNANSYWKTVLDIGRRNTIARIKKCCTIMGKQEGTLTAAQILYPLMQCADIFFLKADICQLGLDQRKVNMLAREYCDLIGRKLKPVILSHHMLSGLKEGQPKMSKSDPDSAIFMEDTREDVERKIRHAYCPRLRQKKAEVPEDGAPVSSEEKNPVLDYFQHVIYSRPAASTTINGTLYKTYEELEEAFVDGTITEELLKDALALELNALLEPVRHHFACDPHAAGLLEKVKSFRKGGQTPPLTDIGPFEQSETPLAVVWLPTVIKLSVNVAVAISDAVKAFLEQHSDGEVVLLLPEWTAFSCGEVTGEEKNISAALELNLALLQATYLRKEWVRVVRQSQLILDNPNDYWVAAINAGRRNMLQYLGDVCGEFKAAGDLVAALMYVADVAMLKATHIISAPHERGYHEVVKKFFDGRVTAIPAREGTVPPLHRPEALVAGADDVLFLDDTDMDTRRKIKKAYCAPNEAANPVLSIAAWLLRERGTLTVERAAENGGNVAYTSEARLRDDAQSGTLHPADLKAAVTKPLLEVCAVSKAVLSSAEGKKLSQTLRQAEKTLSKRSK

[8] = target: T4, Tyrosyl-tRNA synthetase, putative (Trypanosoma cruzi (strain CL Brener)); assay: Trypanosoma cruzi tyrosyl tRNA synthetase (TcYRS) SOP; assay type: functional; settings: 30 µM
[9] = target: Chromo domain-containing protein 1 (Saccharomyces cerevisiae (strain ATCC 204508 / S288c) (Baker's yeast)) (UniProt P32657); assay: ScCHD-1 Enzyme Inhibition Assay; assay type: functional; settings: 30 µM; further: in the data most compounds retested in dose-response had high values
Chain of Chromo domain-containing protein 1 (Saccharomyces cerevisiae (strain ATCC 204508 / S288c) (Baker's yeast)) (P32657 whole entry, the tested form may be a part): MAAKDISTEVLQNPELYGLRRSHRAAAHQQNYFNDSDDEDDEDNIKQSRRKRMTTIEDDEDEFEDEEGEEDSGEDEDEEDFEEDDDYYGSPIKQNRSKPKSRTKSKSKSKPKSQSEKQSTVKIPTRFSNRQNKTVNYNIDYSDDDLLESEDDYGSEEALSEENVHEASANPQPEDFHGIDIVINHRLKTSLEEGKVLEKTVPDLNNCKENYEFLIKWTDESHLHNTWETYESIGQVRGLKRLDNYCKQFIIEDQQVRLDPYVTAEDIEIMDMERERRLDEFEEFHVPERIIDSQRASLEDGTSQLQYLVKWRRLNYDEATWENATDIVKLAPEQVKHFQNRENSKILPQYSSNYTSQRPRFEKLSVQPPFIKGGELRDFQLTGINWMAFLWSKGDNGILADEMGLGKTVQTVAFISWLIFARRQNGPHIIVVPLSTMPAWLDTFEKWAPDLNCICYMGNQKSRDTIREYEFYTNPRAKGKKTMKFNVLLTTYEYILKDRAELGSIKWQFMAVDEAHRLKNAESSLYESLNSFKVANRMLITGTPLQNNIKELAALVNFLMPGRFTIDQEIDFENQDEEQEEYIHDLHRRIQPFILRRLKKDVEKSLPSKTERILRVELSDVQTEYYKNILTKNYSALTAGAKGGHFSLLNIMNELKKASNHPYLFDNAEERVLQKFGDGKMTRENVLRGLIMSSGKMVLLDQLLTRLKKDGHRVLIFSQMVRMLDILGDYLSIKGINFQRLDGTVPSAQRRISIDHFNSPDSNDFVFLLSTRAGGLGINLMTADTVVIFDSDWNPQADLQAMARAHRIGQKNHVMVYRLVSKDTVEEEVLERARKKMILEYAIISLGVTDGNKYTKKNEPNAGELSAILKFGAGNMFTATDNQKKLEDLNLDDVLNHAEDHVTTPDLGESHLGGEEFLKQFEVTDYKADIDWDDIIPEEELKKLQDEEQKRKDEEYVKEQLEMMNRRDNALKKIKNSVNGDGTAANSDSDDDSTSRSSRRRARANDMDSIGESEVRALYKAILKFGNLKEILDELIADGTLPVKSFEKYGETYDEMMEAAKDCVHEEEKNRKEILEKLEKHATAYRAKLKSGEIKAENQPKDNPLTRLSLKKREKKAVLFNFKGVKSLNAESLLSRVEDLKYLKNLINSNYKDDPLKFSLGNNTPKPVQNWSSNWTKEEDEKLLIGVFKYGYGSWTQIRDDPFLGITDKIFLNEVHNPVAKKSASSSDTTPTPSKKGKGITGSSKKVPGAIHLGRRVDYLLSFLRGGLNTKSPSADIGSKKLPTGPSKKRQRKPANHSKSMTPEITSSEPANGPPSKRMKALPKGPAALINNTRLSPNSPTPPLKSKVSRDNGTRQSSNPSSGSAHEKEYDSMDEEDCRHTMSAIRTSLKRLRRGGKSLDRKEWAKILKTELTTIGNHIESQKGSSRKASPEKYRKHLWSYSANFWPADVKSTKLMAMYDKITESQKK

Chain of Protein translocase subunit SecA (Escherichia coli (strain K12)) (P10408 whole entry): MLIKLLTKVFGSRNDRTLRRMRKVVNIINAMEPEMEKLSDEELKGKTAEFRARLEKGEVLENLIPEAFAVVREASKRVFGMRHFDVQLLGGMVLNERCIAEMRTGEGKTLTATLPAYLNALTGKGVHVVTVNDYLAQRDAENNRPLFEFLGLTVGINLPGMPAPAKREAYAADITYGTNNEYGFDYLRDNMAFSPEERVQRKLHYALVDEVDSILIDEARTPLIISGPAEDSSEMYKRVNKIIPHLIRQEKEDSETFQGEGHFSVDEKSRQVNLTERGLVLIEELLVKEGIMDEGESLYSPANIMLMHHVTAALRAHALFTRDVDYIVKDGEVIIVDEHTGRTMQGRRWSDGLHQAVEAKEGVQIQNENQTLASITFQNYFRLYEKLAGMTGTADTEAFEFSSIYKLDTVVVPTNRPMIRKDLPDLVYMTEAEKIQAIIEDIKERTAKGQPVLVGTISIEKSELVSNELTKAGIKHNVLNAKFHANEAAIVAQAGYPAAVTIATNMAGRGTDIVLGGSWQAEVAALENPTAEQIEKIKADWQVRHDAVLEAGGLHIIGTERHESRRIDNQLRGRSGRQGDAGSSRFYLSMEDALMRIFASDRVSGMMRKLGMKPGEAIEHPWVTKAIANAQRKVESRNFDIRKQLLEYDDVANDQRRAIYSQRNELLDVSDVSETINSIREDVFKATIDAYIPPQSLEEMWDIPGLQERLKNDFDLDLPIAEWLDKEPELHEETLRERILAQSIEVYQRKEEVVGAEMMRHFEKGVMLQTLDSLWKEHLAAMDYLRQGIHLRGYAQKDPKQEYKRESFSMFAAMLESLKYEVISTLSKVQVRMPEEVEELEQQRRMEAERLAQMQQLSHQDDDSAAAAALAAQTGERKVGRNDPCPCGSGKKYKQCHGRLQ
Chain of Sialic acid-binding Ig-like lectin 9 (Homo sapiens) (Q9Y336 whole entry): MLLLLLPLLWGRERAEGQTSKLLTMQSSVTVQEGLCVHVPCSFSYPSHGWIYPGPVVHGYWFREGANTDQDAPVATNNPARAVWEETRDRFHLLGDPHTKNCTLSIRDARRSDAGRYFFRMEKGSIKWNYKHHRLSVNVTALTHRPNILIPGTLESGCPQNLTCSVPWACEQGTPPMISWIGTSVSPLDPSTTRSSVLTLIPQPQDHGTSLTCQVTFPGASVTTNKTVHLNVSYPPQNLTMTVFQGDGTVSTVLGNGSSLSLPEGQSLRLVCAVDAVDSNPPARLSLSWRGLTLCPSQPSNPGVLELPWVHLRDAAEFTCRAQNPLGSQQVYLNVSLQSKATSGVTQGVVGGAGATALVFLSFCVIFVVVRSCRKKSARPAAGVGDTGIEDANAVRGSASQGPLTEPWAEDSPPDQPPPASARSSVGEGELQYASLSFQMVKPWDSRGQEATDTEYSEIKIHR

Question: How did the Percent Effect [1] turn out when CCS(=O)(=O)N1CCCc2ccc(NC(=O)Cc3ccc(F)cc3)cc21 was run?
Answer: 0.369%

Question: What about the Percent Effect [2] of the same compound?
Answer: 7.79%

Question: What about the Percent Effect [3] of the same compound?
Answer: -1.04%

Question: And the Percent Effect [4]?
Answer: -9.41%

Question: And the Percent Effect (Trypanosoma cruzi)?
Answer: -5.82%

Question: And the Percent Effect [5]?
Answer: 0.645%

Question: What about the Percent Effect [6] of the same compound?
Answer: 8.53%

Question: What about the Percent Effect (Homo sapiens) of the same compound?
Answer: 65.4%

Question: And the Percent Effect [7]?
Answer: -5.29%

Question: What about the Percent Effect [8] of the same compound?
Answer: -6.41%

Question: What about the Percent Effect [9] of the same compound?
Answer: -13.3%

Question: With CCc1nc(CN2CCCC(NCc3cc(C)no3)C2)no1 (stereo not drawn) as the compound, how does the Percent Effect [1] read?
Answer: -1.34%

Question: And the Percent Effect [2]?
Answer: -28.6%

Question: And the Percent Effect [3]?
Answer: 1.07%

Question: What about the Percent Effect [4] of the same compound?
Answer: -1.38%

Question: And the Percent Effect (Trypanosoma cruzi)?
Answer: 3.82%

Question: And the Percent Effect [5]?
Answer: -3.16%

Question: What about the Percent Effect [6] of the same compound?
Answer: 5.42%

Question: What about the Percent Effect (Homo sapiens) of the same compound?
Answer: 5.74%

Question: And the Percent Effect [7]?
Answer: 3.81%

Question: And the Percent Effect [8]?
Answer: 7.06%

Question: And the Percent Effect [9]?
Answer: -11.5%

Question: What does the source list for O=C(NCCNc1ncccn1)N1CCCC(C(F)(F)F)C1 (stereo not drawn)?
Answer: Percent Effect [1]: -2.28%; Percent Effect [2]: 10.8%; Percent Effect [3]: 3.11%; Percent Effect [4]: -0.403%; Percent Effect (Trypanosoma cruzi): -2.12%; Percent Effect [5]: -1.43%; Percent Effect [6]: 7.59%; Percent Effect (Homo sapiens): 6.58%; Percent Effect [7]: 4.76%; Percent Effect [8]: 19.5%; Percent Effect [9]: -5.39%

Question: With Cc1ccc(CNC2CCN(CCc3ccncc3)CC2)cc1C as the compound, how does the Percent Effect [1] read?
Answer: -4.25%

Question: And the Percent Effect [2]?
Answer: -5.41%

Question: And the Percent Effect [3]?
Answer: -4.58%

Question: What about the Percent Effect [4] of the same compound?
Answer: 7.82%

Question: What about the Percent Effect (Trypanosoma cruzi) of the same compound?
Answer: 5.47%

Question: What about the Percent Effect [5] of the same compound?
Answer: 18.8%

Question: And the Percent Effect [6]?
Answer: 5.5%

Question: What about the Percent Effect (Homo sapiens) of the same compound?
Answer: -6.77%

Question: What about the Percent Effect [7] of the same compound?
Answer: 2.97%

Question: And the Percent Effect [8]?
Answer: 8.54%

Question: What about the Percent Effect [9] of the same compound?
Answer: 29.8%

Question: What does the source list for CN(CCN1CCOCC1)C(=O)CCc1cccc(Cl)c1?
Answer: Percent Effect [1]: -0.257%; Percent Effect [2]: 13.2%; Percent Effect [3]: -2.72%; Percent Effect [4]: -7.75%; Percent Effect (Trypanosoma cruzi): -4.58%; Percent Effect [5]: -9.47%; Percent Effect [6]: 12.2%; Percent Effect (Homo sapiens): 17.3%; Percent Effect [7]: 1.06%; Percent Effect [8]: 7.79%; Percent Effect [9]: -4.62%

Question: With Cn1nc(CNC(=O)c2ccc(Cl)cc2)c2c1CCOC2 as the compound, how does the Percent Effect [1] read?
Answer: -1.53%

Question: And the Percent Effect [2]?
Answer: 2.6%

Question: What about the Percent Effect [3] of the same compound?
Answer: 6.72%

Question: What about the Percent Effect [4] of the same compound?
Answer: 8.57%

Question: And the Percent Effect (Trypanosoma cruzi)?
Answer: 0.0986%

Question: And the Percent Effect [5]?
Answer: -3.23%

Question: What about the Percent Effect [6] of the same compound?
Answer: 1.22%

Question: What about the Percent Effect (Homo sapiens) of the same compound?
Answer: 5.87%

Question: What about the Percent Effect [7] of the same compound?
Answer: 4.23%

Question: And the Percent Effect [8]?
Answer: 6.41%

Question: What about the Percent Effect [9] of the same compound?
Answer: -3.86%

Question: How did the Percent Effect [1] turn out when Cc1nc(CCNC(=O)NCc2ccc(N(C)C)nc2)cs1 was run?
Answer: -4.75%

Question: And the Percent Effect [2]?
Answer: 13.5%

Question: And the Percent Effect [3]?
Answer: -4.65%

Question: What about the Percent Effect [4] of the same compound?
Answer: 3.94%

Question: And the Percent Effect (Trypanosoma cruzi)?
Answer: 1.79%

Question: And the Percent Effect [5]?
Answer: -0.401%

Question: What about the Percent Effect [6] of the same compound?
Answer: 12.1%

Question: What about the Percent Effect (Homo sapiens) of the same compound?
Answer: -114%

Question: What about the Percent Effect [7] of the same compound?
Answer: 9.36%

Question: What about the Percent Effect [8] of the same compound?
Answer: 16.1%

Question: And the Percent Effect [9]?
Answer: -4.66%

Question: How did the Percent Effect [1] turn out when CC(=O)N1CC(=O)N(c2ccccc2)CC12CCN(Cc1nccs1)C2 (stereo not drawn) was run?
Answer: 3.29%

Question: What about the Percent Effect [2] of the same compound?
Answer: 10.7%

Question: What about the Percent Effect [3] of the same compound?
Answer: 3.41%

Question: What about the Percent Effect [4] of the same compound?
Answer: -1.44%

Question: And the Percent Effect (Trypanosoma cruzi)?
Answer: -5.02%

Question: And the Percent Effect [5]?
Answer: -54.3%

Question: What about the Percent Effect [6] of the same compound?
Answer: 7.69%

Question: And the Percent Effect (Homo sapiens)?
Answer: -3.63%

Question: What about the Percent Effect [7] of the same compound?
Answer: 7.29%

Question: What about the Percent Effect [8] of the same compound?
Answer: 30%

Question: And the Percent Effect [9]?
Answer: -7.28%
